# bovine MsrA act = bovine MsrA enzyme activators, primary screen, biochemical, absorbance, HTS; purified bovine MsrA, absorbance read-out; activation, % at 10.6 µM; actives 0.3% (n = 360,000); AID 602163, 2012; in the data active means activation above about 7.5%;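 further: 0% = vehicle and 100% = reference activator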
# PLCb3 inh = human PLC-beta3 inhibitors, primary screen, biochemical, fluorescence. 1-phosphatidylinositol 4,5-bisphosphate phosphodiesterase beta-3 (Homo sapiens), Q01970. inhibition, % at 12.2 µM. actives 0.18% (n = 370,000). Purified PLC-beta3, fluorogenic substrate; in the data active means inhibition above about 11%;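 further: 0% = median of compound wells on plate and 100% = full blocker control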
# PLC-gamma1 inh = PLC-gamma1 enzyme inhibitors, primary screen, biochemical, fluorescence, purified enzyme. inhibition, % at 12.2 µM. AID 720700, 2013. fluorogenic substrate. 1-phosphatidylinositol 4,5-bisphosphate phosphodiesterase gamma-1 (Homo sapiens), P19174. actives 0.84% (n = 370,000)
# Target sequence (P19174 whole entry, looked up): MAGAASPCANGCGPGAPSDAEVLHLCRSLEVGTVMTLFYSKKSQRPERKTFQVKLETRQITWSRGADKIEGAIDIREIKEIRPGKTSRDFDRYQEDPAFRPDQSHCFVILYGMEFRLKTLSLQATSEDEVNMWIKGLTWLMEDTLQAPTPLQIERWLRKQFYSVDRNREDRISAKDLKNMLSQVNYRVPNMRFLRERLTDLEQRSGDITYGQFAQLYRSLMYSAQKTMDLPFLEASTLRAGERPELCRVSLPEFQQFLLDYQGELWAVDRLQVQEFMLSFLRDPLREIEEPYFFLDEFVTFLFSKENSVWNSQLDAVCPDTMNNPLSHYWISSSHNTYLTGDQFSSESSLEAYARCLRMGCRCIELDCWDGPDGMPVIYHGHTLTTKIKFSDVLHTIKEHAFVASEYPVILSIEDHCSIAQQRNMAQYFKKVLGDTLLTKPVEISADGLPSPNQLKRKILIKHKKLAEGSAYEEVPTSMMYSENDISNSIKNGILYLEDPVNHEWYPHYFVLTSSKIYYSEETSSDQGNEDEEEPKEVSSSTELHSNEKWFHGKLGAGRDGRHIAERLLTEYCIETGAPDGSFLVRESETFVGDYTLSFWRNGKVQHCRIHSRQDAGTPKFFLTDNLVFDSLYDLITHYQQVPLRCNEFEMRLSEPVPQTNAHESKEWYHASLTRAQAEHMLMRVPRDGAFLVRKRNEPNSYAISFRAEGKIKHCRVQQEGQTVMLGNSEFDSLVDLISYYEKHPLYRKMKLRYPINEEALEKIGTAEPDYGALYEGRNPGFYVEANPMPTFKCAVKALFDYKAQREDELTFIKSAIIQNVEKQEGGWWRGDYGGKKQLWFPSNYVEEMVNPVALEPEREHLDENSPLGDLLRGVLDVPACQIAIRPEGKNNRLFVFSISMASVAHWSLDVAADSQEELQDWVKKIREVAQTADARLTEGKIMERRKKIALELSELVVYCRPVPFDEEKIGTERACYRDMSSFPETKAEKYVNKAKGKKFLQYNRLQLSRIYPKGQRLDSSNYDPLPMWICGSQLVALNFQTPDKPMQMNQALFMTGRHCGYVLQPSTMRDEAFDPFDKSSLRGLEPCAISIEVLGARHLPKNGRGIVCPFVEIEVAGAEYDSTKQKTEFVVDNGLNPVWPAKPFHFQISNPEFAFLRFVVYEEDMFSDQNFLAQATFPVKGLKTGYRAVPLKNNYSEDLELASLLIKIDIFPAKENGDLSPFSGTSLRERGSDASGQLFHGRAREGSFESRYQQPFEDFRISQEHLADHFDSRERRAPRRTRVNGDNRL
# MsrA inhibitor = bovine MsrA enzyme inhibitors, primary screen, biochemical, absorbance, HTS; inhibition, % at 15.5 µM; AID 651718, 2012; actives 0.75% (n = 360,000); purified bovine MsrA, absorbance read-out; in the data active means inhibition above about 4.5%;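 further: 0% = vehicle wells with enzyme and 100% = reference inhibitor wells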
# PLCgamma1 ctr = PLC-gamma1 enzyme inhibitors, counter-screen for PLC-beta3 inhibitor project, biochemical, fluorescence; actives 3.1% (n = 3,300); shares compounds with PLC-gamma1 inh; inhibition, % at 12.3 µM; purified PLC-gamma1, fluorogenic substrate
# PLCbeta3 conf = PLC-beta3 inhibitor confirmation, biochemical, fluorescence, purified enzyme | shares compounds with PLC-gamma1 inh | inhibition, % at 12.3 µM | fluorogenic substrate fluorescence | actives 1% (n = 3,300); in the data active means inhibition above about 11%
# Active calls of the source: *; i = inactive; . = no result given. Sampled rows, rich in hits. Any-hit rate of the full collection: about 1.9%. Unless noted, no stated cut-off is given here; in the data, active means inhibition above about 9.5%; inactive means the rest.
SMILES,bovine MsrA act,PLCb3 inh,PLC-gamma1 inh,MsrA inhibitor,PLCgamma1 ctr,PLCbeta3 conf
Cc1ccc2nsnc2c1S(=O)(=O)NCCc1c(C)[nH]c2ccc(F)cc12,-4,8,10*,1,-1,-3
O=C1NC(c2ccc(Br)cc2)c2c(-c3ccccc3)n[nH]c21 (stereo unspecified),.,1,4,0,.,.
CCCCCCCCN1C(=O)[C@@H](CC(=O)NCc2cccc3ccccc23)C[C@@]2(C(=O)OC)C1=C[C@H](C1CCCC1)O[C@@H]2C,.,0,2,0,.,.
CN(C)CCCN(CCCN(C)C)C(=S)Nc1ccc(S(=O)(=O)N2CCOCC2)cc1,-1,-4,11*,2,1,-6
C[C@@H]1CN([C@@H](C)CO)C(=O)CCCn2cc(nn2)CO[C@H]1CN(C)S(C)(=O)=O,.,3,2,-1,.,.
Cc1cc(O)ccc1NC(=O)Cc1cccc2ccccc12,-6,-3,0,1,.,.
Cc1ccc2nc(C3CCN(C(=O)NCc4ccccc4)CC3)[nH]c2c1,-5,3,10*,-1,1,-3
Cc1cccc(C2=NN(c3ccc(Br)cc3)[C@@H](C(=O)N3CCOC3=O)[C@@H]2c2ccc(F)cc2)c1,-1,i,i,2,.,.
COc1ccc(C(=O)Nc2cccc([N+](=O)[O-])c2)cc1Br,-4,11*,1,2,5,0
CC(=O)Nc1cccc(OCCCNC(=O)c2ccc(C(C)(C)C)cc2)c1,-1,-5,-1,0,.,.
O=C(c1ccc(Br)o1)N(Cc1ccccc1)Cc1ccccc1,2,-3,-3,2,.,.
CN(C1=C(NC(=O)c2ccc(Cl)cc2)C(=O)c2ccccc2C1=O)c1ccccc1,-4,1,12*,2,7,5
CC(C)CNS(=O)(=O)/C=C/c1ccccc1CCNC(=O)OC(C)(C)C,.,3,4,.,.,.
CC(=O)Nc1cccc(NC(=O)c2cc3ccccc3o2)c1,-1,3,9.7*,1,-7,-3
CN1C2=N[C@H](c3ccccc3)CC(=O)N2/C(=C\c2ccccc2)C1Cc1ccccc1 (stereo partly specified),.,-10,-7,.,.,.
CCSc1ccc([C@@H]2[C@H]3C(=O)N(C)C(=O)[C@H]3[C@]3(C(=O)OC)CCCCN23)cc1,-4,3,10*,1,-6,-4
O=C(Nc1cccc(NC(=O)C2CCCO2)c1)C1CCCO1 (stereo unspecified),-6,-7,-3,-1,.,.
O=C(Nc1cccc2ccccc12)c1ccccc1,-2,1,10*,2,-71,-2
COC(=O)[C@]12C[C@H](CC(=O)N3CCN(C(=O)c4ccco4)CC3)C(=O)N(Cc3cccc4ccccc34)C1=C[C@H](C(C)C)O[C@@H]2C1CC1,.,3,1,.,.,.
Cc1cccc(C)c1NC(=O)[C@H]1CC(=O)O[C@@H]1c1ccccc1,.,5,8,.,.,.
NC(=O)NOCc1ccc(Cl)cc1Cl,-3,3,13*,0,-7,-4
COc1cc(CC(=O)Nc2sc3c(c2C(N)=O)CCCC3)cc(OC)c1OC,-2,-9,-5,2,.,.
CCOc1ccccc1OCCCC(=O)Nc1nc2ccccc2[nH]1,1,13*,5,1,-6,-4
Cc1ccc(C)c(N=Nc2ccc(O)c3ncccc23)c1,-10,-9,3,0,.,.
CCn1c2ccccc2c2nc3ccccc3nc21,-2,.,.,.,.,.
SMILES,bovine MsrA act,PLCb3 inh,PLC-gamma1 inh,MsrA inhibitor,PLCgamma1 ctr,PLCbeta3 conf
CCNC(=S)NCCN1CCOCC1,-2,12*,9,1,-5,0
Cc1cc(C(=O)NCC2CCCCC2)ccc1[N+](=O)[O-],-1,1,11*,2,-6,-1
Cc1ccc(Cn2cccc2C2=NC(C)CO2)cc1 (stereo unspecified),0,10,11*,1,0,-8
O=C(c1ccccc1)N1CCN=C1SCc1ccc([N+](=O)[O-])cc1,-2,-3,9.6*,0,-3,0
CC1=C(C(=O)N(C)C)CC(CC(=O)NCC2CCCCC2)C(=O)N1CCC1=CCCCC1 (stereo unspecified),1,4,11*,0,-3,0
O=C(CSc1ncn[nH]1)Nc1ccc2c(c1)CCC2,-7,13*,6,1,-4,0
COc1cccc(CNC(=O)[C@@H]2CCCN2C(=O)[C@H]2CCCCN2)c1,-3,7,18*,1,-4,-1
COC(=O)c1cccc(NC(=O)CN2CCN(c3ccc(OC)cc3)CC2)c1,-14,0,13*,0,-4,-1
COc1ccc(Cc2noc(CN(C)CCN3CCc4ccccc4C3)n2)cc1OC,-7,-5,-3,1,.,.
C[C@H](O)[C@@H]1CN2CCc3c([nH]c4cccc(-c5ccc6c(c5)OCO6)c34)[C@@H]2C[C@@H]1N(C)C(=O)c1ccco1,.,-98,-73,.,.,.
COc1ccc(C(=O)OCC(=O)Nc2c(C)n(C)n(-c3ccccc3)c2=O)cc1,-3,1,12*,1,-3,-4
Cc1cccc(CN2CCSc3sccc3C2=O)c1,-5,-2,13*,1,-5,-6
COc1cccc(NC(=O)Nc2c(-c3ccc(C)cc3)nc3ncccn23)c1,.,-368,-299,.,.,.
CN(CCO)c1cccc2c1S(=O)(=O)N(Cc1cn(Cc3cccc(C(F)(F)F)c3)nn1)Cc1ccccc1O2,.,-17,-13,.,.,.
COc1ccc(CCN(C)C2CCCN(C(=O)CCSC)C2)cc1OC (stereo unspecified),-1,-4,2,0,.,.
CCn1c(CNC(=O)COc2ccc(C(C)C)cc2)nnc1SCC(=O)Nc1cc(F)ccc1C,-3,8,10*,1,-1,-2
Cc1nn(-c2ccccc2)c(N)c1N=Nc1ccc2ccccc2c1,-1,4,0,0,.,.
CCc1nc2nc(C)c(NS(=O)(=O)c3ccc(F)cc3)c(=O)n2[nH]1,-9,8,11*,1,-2,1
Cc1cccc(NC(=O)Cn2c(O)c(N=NC(=O)c3ccccc3O)c3ccccc32)c1,-3,2,11*,0,8,-1
COc1cc(C(=O)Nc2ccccc2NC(=O)c2cc(OC)c(OC)c(OC)c2)cc(OC)c1OC,-7,-1,3,-1,.,.
O=C(c1ccc([N+](=O)[O-])cc1)N1CCN=C1SCc1ccccc1,0,0,1,-1,.,.

# Assay outcomes: PubChem, The Scripps Research Institute Molecular Screening Center
